Shown are actives, neighbours in structure and some others; about 2.4% of the full set was active somewhere.
M1 antag: blocks human M1 muscarinic receptor; hit rate 1.3% among 360,000; P11229; CHO-K1 hM1, Fluo-8 calcium fluorescence, ACh EC80 antagonist; inhibition, % at 3 µM;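 active = percent inhibition above its own plate's cutoff, namely the mean of that plate's compound wells plus 3 SD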;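 also: peak over basal fluorescence ratio during 140 s after agonist addition; 0% = ACh EC80 plus DMSO and 100% = DMSO alone without agonist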
CHO-K1 Ca antag: nonselective inhibitor or artifact in parental CHO-K1 cells; ATP-induced calcium, Fluo-8 fluorescence; inhibition, % at 3 µM; hit rate 0.6% among 360,000;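 active = inhibition above a per-plate cutoff, the plate's mean sample inhibition plus 3 SD, cut at about 24% in these data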;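 also: 0% = DMSO plus EC80 ATP and 100% = DMSO alone without ATP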
M1 ag parental: nonselective activator or artifact in parental CHO-K1 cells. hit rate 0.48% among 360,000. activation, % at 3 µM. Fluo-8 calcium fluorescence; scaled to maximal ATP response, vehicle zero; in the data active = activation above about 15%;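 also: untransfected CHO-K1 host cells lacking M1 receptor as counterscreen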
CHRM1 agonist: agonists of human M1 muscarinic receptor | CHO-K1 hM1, Fluo-8 calcium fluorescence, agonist mode; 0% DMSO, 100% acetylcholine EC100 | hit rate 0.33% among 360,000 | AID 588814 | activation, % at 3 µM | P11229;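 active = activation above the run's mean compound activation plus 3 SD, cut at about 16% in these data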;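 also: peak over basal fluorescence ratio within a 140 s kinetic read after compound addition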
M1 PAM: human CHRM1 positive allosteric modulation. hit rate 0.088% among 360,000. P11229. CHO-K1 hM1, Fluo-8 calcium fluorescence, ACh EC20; 0% = ACh EC20, 100% = maximal ACh. activation, % at 3 µM; in the data active = activation above about 19%, passing the limit was not always enough
M1 PAM parental: nonselective activator or artifact in parental CHO-K1 calcium assay | ATP EC20, Fluo-8 calcium fluorescence; 0% at ATP EC20, 100% at ATP max | activation, % at 3 µM | hit rate 0.02% among 360,000;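 active = activation above the run cutoff, the mean activation of all test compounds plus 3 SD, cut at about 40% in these data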;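 also: peak over basal fluorescence ratio in a 140 s read after ATP addition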
* marks the source's active call; other numbers are inactive results; . = no result shown.

SMILES	M1 antag	CHO-K1 Ca antag	M1 ag parental	CHRM1 agonist	M1 PAM	M1 PAM parental
CCCn1cc(CN2CCCC(C(=O)c3ccc4c(c3)OCO4)C2)c(C)n1 (stereo not given)	65*	-9	4	-5	-24	8
O=C(Nc1ccc([N+](=O)[O-])cc1)Nc1nc(-c2ccc(Cl)s2)cs1	8	34*	10	6	-10	-4
CC1=C(C(=O)OC2CCCCCC2)C(c2ccc(C)o2)C2=C(CCCC2=O)N1 (stereo not given)	-5	13	0	6	11	-3
CCSc1nsc(NC(=O)Nc2cccc(F)c2)n1	38*	19	18*	4	-12	5
CS(=O)(=O)N1CCN(C(=O)NC2CCCCC2)CC1	-2	2	0	-6	4	4
S=C(NCCC(c1ccccc1)c1ccccc1)Nc1cccc(Cl)c1	7	26*	6	0	-7	-4
O=C(O)C1CCCN1C(=O)C1CCN(S(=O)(=O)c2cccc(C(F)(F)F)c2)CC1 (stereo not given)	-7	17	0	1	8	-29
COC(=O)c1ccc(NC(=O)Cn2nc(-c3ccncc3)nc2SCC(=O)Nc2nccs2)cc1	33*	3	0	-5	-21	1
O=C(Cc1c(F)cccc1Cl)N/N=C/c1cccnc1	-11	-3	1	-2	10	-3
CCN(CC)C(=O)C1c2ccccc2Oc2ccccc21	5	2	27*	18*	-1	6
c1coc(-c2cc3nc(NC4CCCCC4)ccn3n2)c1	22	8	0	-4	-9	-8
c1cc2c(cc1C1CCCN1)OCCCO2 (stereo not given)	28*	-4	0	-3	-11	13
COCC(=O)N1CCC(Oc2ccc(C(=O)N3C[C@@H]4CCC[C@H]3C4)cc2)CC1	5	24*	0	0	-5	-13
CC(C)(C)OC(=O)NCCc1nnc(SCC(=O)Nc2ccc(Br)cc2)o1	2	3	29*	5	1	-1
Cc1ccc([N+](=O)[O-])c(OCCN2C(=O)NC(C)(C)C2=O)c1	-13	-1	0	-4	8	-5
OCCCCCNc1ncnc2ccccc12	14	3	15*	0	-6	3
COc1ccc(S(=O)(=O)N2CCC(C(=O)NCc3ccncc3)CC2)cc1C	-4	-4	-1	-7	3	-3
S=C(Nc1ccc(Cl)cc1)NC1CCCCC1	1	10	10	0	-5	-6
COc1ccccc1C(=O)Nc1ccc2c(c1)OCCO2	-5	-6	1	-3	4	-2
Cc1ccc(CS(=O)(=O)c2cn(CC(=O)Nc3ccon3)c3ccccc23)cc1	1	7	19*	-1	3	-1
N#C/C(=N\Nc1ccc(Cl)cc1)C(=O)c1ccccc1	15	31*	7	7	-2	-3
CC(CC(=O)NCc1ccco1)S(=O)(=O)c1ccc2c(c1)CCN2C(=O)C1CC1 (stereo not given)	-4	0	0	-3	9	4
COc1ccc(-c2cc(NC=O)c3ncc(-c4cccc(C(=O)NCCN(C)C)c4)n3c2)c(OC)c1	85*	-10	0	-10	-33	8
CCC1CCCCN1C(=O)CSc1nnc(N)s1 (stereo not given)	-2	-10	1	-3	1	8
O=S(=O)(c1ccccc1F)N1CCC(Oc2ccc(-n3cnnn3)cc2)CC1	21	-1	22*	6	-13	-3
CC(=O)c1cc2c(cc1NC(=O)c1ccco1)OCCO2	17	25*	0	-5	-9	-11
COCCN1C(=O)COc2ccccc2C1C(=O)NC(C)(C)C (stereo not given)	.	-1	0	.	.	-13
COC(=O)c1ccccc1NC(=O)CCCn1nc([N+](=O)[O-])c(Br)c1C	-27	-6	0	-2	13	-15
O=C(Cc1csc(NC(=O)Nc2cccc(Cl)c2)n1)NCc1ccccn1	2	-2	8	1	-2	5
